Laboratory results from PubChem BioAssay (NCI).
Where “and” joins values, the source holds several entries; their conditions need not be identical. Identical values can stand only once. The panel holds about 83,000 compounds, 20% with a hit somewhere; the sample as a whole holds those more often.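 Negative percent growth values reflect cell death: -40 means 40% of the cells present at the start died, and -100 means all died.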

Key:
Assay in all cases: NCI-60 one-dose screen, 48 h (100 = growth as untreated, 0 = no growth, -100 = all killed)
Details in all cases: 10 µM unless noted; active means growth percent below 10; inactive means the rest
SK-MEL-2 melanoma = system: SK-MEL-2 melanoma
EKVX NSCLC = system: EKVX NSCLC
SN12C renal = system: SN12C renal
UO-31 renal = system: UO-31 renal
TK-10 renal = system: TK-10 renal
ACHN renal = system: ACHN renal
CAKI-1 renal = system: CAKI-1 renal
A498 renal = system: A498 renal
CCRF-CEM leukemia = system: CCRF-CEM leukemia
MOLT-4 leukemia = system: MOLT-4 leukemia
SR leukemia = system: SR leukemia
RPMI-8226 leukemia = system: RPMI-8226 leukemia
OVCAR-8 ovarian = system: OVCAR-8 ovarian
OVCAR-5 ovarian = system: OVCAR-5 ovarian
OVCAR-4 ovarian = system: OVCAR-4 ovarian
SK-OV-3 ovarian = system: SK-OV-3 ovarian
IGROV1 ovarian = system: IGROV1 ovarian
OVCAR-3 ovarian = system: OVCAR-3 ovarian
HS 578T breast = system: HS 578T breast
NCI/ADR-RES ovarian = system: NCI/ADR-RES ovarian

Measured: growth

CCCCNc1ccc2c3c(cccc13)C(=O)N(NCC(O)COc1ccc3c(C)cc(=O)oc3c1)C2=O (stereo not given)
inactive: SK-MEL-2 melanoma 96.9% | EKVX NSCLC 77.4% | SN12C renal 94.5% | UO-31 renal 43.5% | TK-10 renal 153% | ACHN renal 86.2% | CAKI-1 renal 85.6% | A498 renal 89.2% | CCRF-CEM leukemia 84.2% | MOLT-4 leukemia 77.7% | SR leukemia 70.2% | RPMI-8226 leukemia 69.3% | OVCAR-8 ovarian 91.2% | OVCAR-5 ovarian 106% | OVCAR-4 ovarian 74.6% | SK-OV-3 ovarian 99.4% | IGROV1 ovarian 78.9% | OVCAR-3 ovarian 87.8% | HS 578T breast 80.7% | NCI/ADR-RES ovarian 85.8%

CC(=O)Nc1ccc(S(=O)(=O)Nc2ccc(-c3ccc4c(c3)NC(=O)/C4=C\c3ccc[nH]3)cc2)cc1
inactive: SK-MEL-2 melanoma 93.8% | EKVX NSCLC 55.6% | SN12C renal 100% | UO-31 renal 73.1% | TK-10 renal 69.3% | ACHN renal 75.5% | CAKI-1 renal 76.7% | A498 renal 139% | CCRF-CEM leukemia 80.2% | MOLT-4 leukemia 71.6% | SR leukemia 34.7% | RPMI-8226 leukemia 78.3% | OVCAR-8 ovarian 98% | OVCAR-5 ovarian 79.5% | OVCAR-4 ovarian 67.8% | SK-OV-3 ovarian 104% | IGROV1 ovarian 81.2% | OVCAR-3 ovarian 141% | HS 578T breast 98.6% | NCI/ADR-RES ovarian 107%

Nc1cccc(-n2c(COc3ccc(I)cc3)nc3ccccc32)c1
inactive: SK-MEL-2 melanoma 82.5% and 105% | EKVX NSCLC 70.4% and 102% | SN12C renal 90.2% and 103% | UO-31 renal 43.6% and 81.3% | TK-10 renal 112% and 98.6% | ACHN renal 81.9% and 103% | CAKI-1 renal 56.8% and 97.2% | A498 renal 112% and 132% | CCRF-CEM leukemia 82.8% and 99.3% | MOLT-4 leukemia 71.5% and 99.8% | SR leukemia 64.7% and 101% | RPMI-8226 leukemia 68.9% and 104% | OVCAR-8 ovarian 93.4% and 106% | OVCAR-5 ovarian 88.6% and 105% | OVCAR-4 ovarian 66.2% and 105% | SK-OV-3 ovarian 64.7% and 102% | IGROV1 ovarian 46.8% and 107% | OVCAR-3 ovarian 87.7% and 83.2% | HS 578T breast 63.2% and 110% | NCI/ADR-RES ovarian 74.3% and 102%

COC(=O)c1c(C(=O)OC)c2c3ccccc3c3ccccc3n2c1C(=O)C(F)(F)F
inactive: SK-MEL-2 melanoma 94.4% | EKVX NSCLC 98.2% | SN12C renal 92.7% | UO-31 renal 65.9% | TK-10 renal 113% | ACHN renal 93.7% | CAKI-1 renal 64.8% | A498 renal 138% | CCRF-CEM leukemia 98.2% | MOLT-4 leukemia 117% | SR leukemia 81.8% | RPMI-8226 leukemia 97.6% | OVCAR-8 ovarian 99.6% | OVCAR-5 ovarian 99.2% | OVCAR-4 ovarian 94.7% | SK-OV-3 ovarian 107% | IGROV1 ovarian 82.9% | OVCAR-3 ovarian 112% | HS 578T breast 99.2% | NCI/ADR-RES ovarian 93.7%

O=C(NNC(=O)c1ccc(OCc2nc3ccc(Cl)cc3[nH]2)cc1)Nc1ccc(Cl)c(C(F)(F)F)c1
inactive: SK-MEL-2 melanoma 109% | EKVX NSCLC 69.6% | SN12C renal 64.9% | UO-31 renal 82.8% | TK-10 renal 116% | ACHN renal 75.3% | CAKI-1 renal 81% | A498 renal 154% | CCRF-CEM leukemia 48.9% | MOLT-4 leukemia 60.6% | SR leukemia 50.3% | RPMI-8226 leukemia 35.9% | OVCAR-8 ovarian 19.1% | OVCAR-5 ovarian 76.4% | OVCAR-4 ovarian 80.1% | SK-OV-3 ovarian 92.4% | IGROV1 ovarian 69.6% | OVCAR-3 ovarian 51.8% | HS 578T breast 57.2% | NCI/ADR-RES ovarian 95.4%

NNc1ncnc2sc3c(c12)CCN(Cc1ccccc1)C3
inactive: SK-MEL-2 melanoma 82% | EKVX NSCLC 36% | SN12C renal 57% | UO-31 renal 51.7% | TK-10 renal 93.5% | ACHN renal 57.4% | CAKI-1 renal 56.4% | A498 renal 93.7% | CCRF-CEM leukemia 15.8% | MOLT-4 leukemia 19.7% | SR leukemia 40.1% | RPMI-8226 leukemia 39.3% | OVCAR-8 ovarian 20% | OVCAR-5 ovarian 70.6% | OVCAR-4 ovarian 28.6% | SK-OV-3 ovarian 72.3% | IGROV1 ovarian 83.2% | OVCAR-3 ovarian 13.4% | HS 578T breast 72.3% | NCI/ADR-RES ovarian 35.3%

COc1ccc(N=Nc2c(N)nn3c(-c4ccc([N+](=O)[O-])cc4)ccnc23)cc1
inactive: SK-MEL-2 melanoma 106% | EKVX NSCLC 97.5% | SN12C renal 92.7% | UO-31 renal 97.1% | TK-10 renal 113% | ACHN renal 107% | CAKI-1 renal 88.9% | A498 renal 114% | CCRF-CEM leukemia 92% | MOLT-4 leukemia 96% | SR leukemia 98.2% | RPMI-8226 leukemia 94% | OVCAR-8 ovarian 107% | OVCAR-5 ovarian 113% | OVCAR-4 ovarian 92.8% | SK-OV-3 ovarian 106% | IGROV1 ovarian 104% | OVCAR-3 ovarian 113% | HS 578T breast 89% | NCI/ADR-RES ovarian 97.8%
